Experimental findings from PubChem BioAssay (Tox21) are described below.

Experiment [1] can be described thus: Nuclear factor erythroid 2-related factor 2/antioxidant responsive element (Nrf2/ARE) small molecule agonists: qHTS cell viability counter screen in human keratinocytes (AID 1919968; active = well fitted cell-killing curve with a large enough effect in the repeat runs; also: nearly all actives have a fitted effect of over 55% in size; also: potency is read from the fitted curve at half-maximal effect). The essentials: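 HaCaT ARE reporter line, 1,500 cells/well; 5 h settle, 37 C/5% CO2; cpd in DMSO pinned; 23 h exposure; CellTiter-Fluor, 1 h; fluorescence.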
Experiment [2] can be described thus: Nuclear factor erythroid 2-related factor 2/antioxidant responsive element (Nrf2/ARE) small molecule agonists: luciferase reporter gene qHTS assay in human keratinocytes (AID 1919969). Also: nearly all actives have a fitted effect of over 35% in size. Also: potency is read from the fitted curve at half-maximal effect. For orientation: In a reporter assay the amount or activity of a reporter protein is the signal.
The target in experiment [3] is Gonadotropin-releasing hormone receptor (Homo sapiens) (UniProt P30968). Briefly: Human gonadotropin-releasing hormone receptor (GnRHR) small molecule agonists, calcium flux assay in GnRHR-HEK293 cells (AID 1920063). Also: nearly all actives have a fitted effect of over 35% in size. The essentials: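 GnRHR-HEK293, 1500 cells/well, 18 h 37 C/5% CO2; Ca dye 1 h 37 C; cpd pinned (DMSO), agonist mode; kinetic FL 480/540, 3 min, 1 s reads; 15 conc, n=3.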
Sequence of Gonadotropin-releasing hormone receptor (Homo sapiens) (P30968 whole entry, looked up): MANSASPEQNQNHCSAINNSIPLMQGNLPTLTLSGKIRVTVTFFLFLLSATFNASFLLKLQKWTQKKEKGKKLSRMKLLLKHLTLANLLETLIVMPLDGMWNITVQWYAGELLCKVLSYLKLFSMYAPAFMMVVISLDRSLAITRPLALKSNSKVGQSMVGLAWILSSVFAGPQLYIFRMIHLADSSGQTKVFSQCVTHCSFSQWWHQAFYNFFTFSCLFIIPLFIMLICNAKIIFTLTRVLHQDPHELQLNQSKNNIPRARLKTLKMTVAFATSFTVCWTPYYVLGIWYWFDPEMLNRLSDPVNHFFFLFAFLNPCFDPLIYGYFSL
Background: Calcium assays in cells follow changes in intracellular calcium, usually with a dye or a luminescent sensor.

Experiment [4] is described as follows: G protein-coupled receptor (GPCR) small molecule agonists, calcium flux assay: HEK293 wild type cell line counter screen (AID 1920065). The essentials: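 Kinetic fluorescence at Ex/Em 480/540, recorded every second over 3 min, served as the read-out after compound addition. Each compound was tested at 15 concentrations in triplicate on cells pre-loaded with calcium dye for 1 h.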

Experiment [5] can be described thus: p53 small molecule agonists, cell-based qHTS assay with human liver microsomes (AID 1963577).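 Also: p53 response element beta-lactamase reporter cells with liver microsomes plus NADPH.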 The gist of the method: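 With metabolic activation: human liver microsomes (0.5 mg/mL final) plus NADPH (0.5 mg/mL final) added alongside compounds to p53RE-bla cells; 16 h 37 C exposure; beta-lactamase read by LiveBLAzer fluorescence.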
A short description of experiment [6]: p53 small molecule agonists, cell-based qHTS assay with rat liver microsomes (AID 1963578). The essentials: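 Metabolic activation by rat liver microsomes and NADPH, each 0.5 mg/mL final, added right after compounds to p53RE-bla reporter cells (4,000/well, plated 5 h earlier). 16 h at 37 C, then LiveBLAzer substrate for 2 h at room temperature in the dark; fluorescence read-out.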
In general terms: In qHTS, concentration-response curves come from the screen itself.

Experiment [7] in a line: p53 small molecule agonists, cell-based qHTS assay with human liver microsomes: qHTS cell viability counter screen (AID 1963579). Also: nearly all actives have a fitted effect of over 45% in size. Also: potency is read from the fitted curve at half-maximal effect. The gist of the method: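 Metabolic activation used human liver microsomes and NADPH, both 0.5 mg/mL final, over 16 hours at 37 C on p53RE-bla cells (4,000/well). Cytotoxicity measured by CellTiter-Glo luminescence, 30 min at room temperature.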

The nature of experiment [8]: p53 small molecule agonists, cell-based qHTS assay with rat liver microsomes: qHTS cell viability counter screen (AID 1963580). Also: nearly all actives have a fitted effect of over 45% in size. Also: potency is read from the fitted curve at half-maximal effect. The gist of the method: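 p53RE-bla HCT-116 cells (4,000/well) rested 5 h at 37 C, then given Tox21 compounds in DMSO with rat liver microsomes (0.5 mg/mL final) plus NADPH (0.5 mg/mL final) for 16 h at 37 C. Viability read by CellTiter-Glo luminescence after 30 min at room temperature.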

Experiment [9] is described as follows: p53 small molecule agonists, cell-based qHTS assay (AID 1963582; active = well fitted activation curve with a large enough effect in the signal ratio in the repeat runs, not every such curve was filed as active; the % refers to the signal ratio). The essentials: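 Reporter line: p53RE-bla. Pre-incubation 5 h, 37 C, 5% CO2; compound (DMSO, pin tool) 16 h, 37 C; B/G FRET substrate 2 h RT; fluorescence intensity read.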
In experiment [10] the target is 5-hydroxytryptamine receptor 2A (Homo sapiens) (UniProt P28223). Briefly: 5-hydroxytryptamine receptor 2A (HTR2A) small molecule antagonists, cell-based qHTS assay (AID 1963586). Also: nearly all actives have a fitted effect of over 45% in size. The essentials:
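Antagonist-mode intracellular calcium assay: DOI (4 nM) added after 5 min compound pre-incubation at room temperature to dye-loaded HTR2A-CHO cells. Fluorescence followed for 3 min, sampled every second.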

For experiment [11] the target is unchanged. Kind of experiment: 5-hydroxytryptamine receptor 2A (HTR2A) small molecule agonists, cell-based qHTS assay (AID 1963587). Also: nearly all actives have a fitted effect of over 30% in size. The essentials:
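HTR2A-CHO cells, plated 18 h at 37 C/5% CO2, dye-loaded 1 h at 37 C; compounds in DMSO added by pin tool (agonist mode). Intracellular calcium flux read as kinetic fluorescence on FDSS over 2 min at 1 s intervals.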

For experiment [12], the target named is Muscarinic acetylcholine receptor M1 (Homo sapiens) (UniProt P11229). Kind of experiment: Cholinergic receptor muscarinic 1 (CHRM1) small molecule antagonists, cell-based qHTS assay (AID 1963588). Also: nearly all actives have a fitted effect of over 40% in size. The essentials:
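CHRM1-CHO calcium-flux assay, antagonist mode. Cells were seeded 18 h, dye-loaded 1 h at 37 C and given compound for 5 min at RT, then acetylcholine was added at 50nM. FDSS fluorescence was read 3 min; 15 concentrations, three runs.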

Experiment [13] shares this target. Kind of experiment: Cholinergic receptor muscarinic 1 (CHRM1) small molecule agonists, cell-based qHTS assay (AID 1963589). Also: nearly all actives have a fitted effect of over 35% in size. The gist of the method:
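Human M1 in stable CHO line; 18 h plating, 1 h dye load 37 C; cpd added (agonist mode); Ca2+ fluorescence kinetic read, 1 s intervals; 15 conc, 3 runs.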

The nature of experiment [14]: cAMP Responsive Elements (CRE) small molecule antagonists, cell-based qHTS assay (AID 1963591; active = well fitted inhibition curve with a large enough effect in the signal ratio in the repeat runs, not every such curve was filed as active; the % refers to the signal ratio). The essentials: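 Beta-lactamase reporter read by FRET substrate (LiveBLAzer B/G) after 2 h at room temperature. CRE-bla HEK293T cells had received compound plus 0.25 uM (final) NKH477 for 3 h at 37 °C.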
Experiment [15] deals with Beta-2 adrenergic receptor (Homo sapiens) (UniProt P07550). Briefly: Adrenergic beta2 receptor (ADRB2) small molecule antagonists, cell-based qHTS assay (AID 1963592). Also: series mostly up to about 92 µM; nearly all actives have a fitted effect of over 50% in size. The gist of the method: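 Cells (CHO, stable ADRB2 overexpression) incubated 18-20hr at 37C; compounds added from DMSO; agonist mix (1nM isoproterenol, 100uM IBMX, 25uM Ro-20-1724) added; 0.5hr RT; d2-cAMP and anti-cAMP-cryptate added; 1hr RT; 665/615 nm read.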
Sequence of Beta-2 adrenergic receptor (Homo sapiens) (P07550 whole entry, looked up): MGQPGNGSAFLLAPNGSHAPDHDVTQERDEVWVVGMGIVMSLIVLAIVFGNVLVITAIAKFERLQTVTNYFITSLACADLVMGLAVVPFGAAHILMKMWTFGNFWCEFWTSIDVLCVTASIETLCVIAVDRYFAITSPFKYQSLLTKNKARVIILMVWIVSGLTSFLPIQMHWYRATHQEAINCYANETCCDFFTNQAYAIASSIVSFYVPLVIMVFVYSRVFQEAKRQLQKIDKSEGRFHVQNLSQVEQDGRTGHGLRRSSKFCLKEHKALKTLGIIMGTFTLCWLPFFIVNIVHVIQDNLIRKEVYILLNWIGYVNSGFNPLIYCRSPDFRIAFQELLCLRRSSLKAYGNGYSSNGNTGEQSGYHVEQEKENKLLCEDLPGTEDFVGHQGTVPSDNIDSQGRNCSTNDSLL

Experiment [16] in a line: cAMP Responsive Elements (CRE) small molecule agonists, cell-based qHTS assay (AID 1963590). The essentials: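 HEK 293T CRE-bla, 2,000 cells/well, 18 h preincubation 37 C/5% CO2; cpds (DMSO) pinned, 3 h; LiveBLAzer B/G FRET substrate, 2 h RT.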
For experiment [17], the target named is Beta-2 adrenergic receptor (Homo sapiens) (UniProt P07550). Kind of experiment: Adrenergic beta2 receptor (ADRB2) small molecule agonists, cell-based qHTS assay (AID 1963593).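 Also: CHO cells stably overexpressing human ADRB2.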 The essentials: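 CHO cells stably over-expressing ADRB2 were plated overnight at 37C, then dosed with compounds plus a stimulation mix containing 100uM IBMX and 25uM Ro-20-1724 for 0.5hr at room temperature. cAMP was measured by HTRF competition, 1hr.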

The target of experiment [18] is D(2) dopamine receptor (Homo sapiens) (UniProt P14416). Kind of experiment: Dopamine D2 receptor (DRD2) small molecule agonists, cell-based qHTS assay (AID 1963594). Also: nearly all actives have a fitted effect of over 35% in size. The gist of the method:
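HEK293 cells stably expressing DRD2 were cultured 24 h at 37 C, then given Ro20-1724 (0.1 mM final) and compounds for 10 min at room temperature. NKH477 (200nM) was then added for 30 min. cAMP was read by HTRF.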

The nature of experiment [19]: p53 small molecule agonists, cell-based qHTS assay: qHTS cell viability counter screen (AID 1963581). Also: nearly all actives have a fitted effect of over 45% in size. Also: potency is read from the fitted curve at half-maximal effect. The gist of the method:
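HCT-116 p53RE-bla cells, 4,000/well, plated 5 h before compound pin transfer; 16 h at 37 C; bla substrate 2 h RT; then CellTiter-Glo, 30 min RT, luminescence.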

For experiment [20], the target named is D(2) dopamine receptor (Homo sapiens) (UniProt P14416). Kind of experiment: Dopamine D2 receptor (DRD2) small molecule antagonists, cell-based qHTS assay (AID 1963595; active = well fitted inhibition curve with a large enough effect in the signal ratio in the repeat runs, with a control signal flat; the % refers to the signal ratio). The essentials: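 In this cell-based antagonist screen, compounds act for 10 min at room temperature before a 30 min challenge with 12 nM quinpirole and 200 nM NKH477. cAMP is quantified by HTRF competition in DRD2-HEK293 cells containing 0.1 mM Ro20-1724.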
Sequence of D(2) dopamine receptor (Homo sapiens) (P14416 whole entry, looked up): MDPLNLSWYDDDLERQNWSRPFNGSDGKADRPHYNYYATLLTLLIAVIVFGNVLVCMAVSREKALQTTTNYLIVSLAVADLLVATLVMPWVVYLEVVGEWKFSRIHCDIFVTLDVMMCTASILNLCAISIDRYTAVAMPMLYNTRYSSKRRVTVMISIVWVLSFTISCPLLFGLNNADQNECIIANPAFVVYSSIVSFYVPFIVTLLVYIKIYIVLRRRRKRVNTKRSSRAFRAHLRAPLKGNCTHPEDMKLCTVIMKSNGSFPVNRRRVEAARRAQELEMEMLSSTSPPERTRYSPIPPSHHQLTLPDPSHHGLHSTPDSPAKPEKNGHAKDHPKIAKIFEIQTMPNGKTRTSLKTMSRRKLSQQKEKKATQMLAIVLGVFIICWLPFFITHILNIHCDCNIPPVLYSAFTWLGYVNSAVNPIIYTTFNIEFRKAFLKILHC

Several values for one entry are separate records, joined by “and”; a condition that tells them apart may be missing. Identical values can stand only once. Inconclusive results are not listed. Activity calls are given as the source filed them. Unless noted, calls follow the shape of the full dose curve.

Sequence of 5-hydroxytryptamine receptor 2A (Homo sapiens) (P28223 whole entry, looked up): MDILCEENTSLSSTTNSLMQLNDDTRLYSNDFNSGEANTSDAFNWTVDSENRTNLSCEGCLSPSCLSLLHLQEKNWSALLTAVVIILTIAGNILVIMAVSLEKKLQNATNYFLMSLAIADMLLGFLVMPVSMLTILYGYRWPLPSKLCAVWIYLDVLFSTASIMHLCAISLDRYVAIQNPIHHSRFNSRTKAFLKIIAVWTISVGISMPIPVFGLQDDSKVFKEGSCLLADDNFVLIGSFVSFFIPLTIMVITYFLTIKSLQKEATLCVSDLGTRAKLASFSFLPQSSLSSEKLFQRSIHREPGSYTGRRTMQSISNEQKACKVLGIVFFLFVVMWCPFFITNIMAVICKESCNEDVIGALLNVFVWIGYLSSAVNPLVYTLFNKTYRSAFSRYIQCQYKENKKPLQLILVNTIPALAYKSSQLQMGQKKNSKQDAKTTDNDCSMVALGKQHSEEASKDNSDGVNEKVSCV
Sequence of Muscarinic acetylcholine receptor M1 (Homo sapiens) (P11229 whole entry, looked up): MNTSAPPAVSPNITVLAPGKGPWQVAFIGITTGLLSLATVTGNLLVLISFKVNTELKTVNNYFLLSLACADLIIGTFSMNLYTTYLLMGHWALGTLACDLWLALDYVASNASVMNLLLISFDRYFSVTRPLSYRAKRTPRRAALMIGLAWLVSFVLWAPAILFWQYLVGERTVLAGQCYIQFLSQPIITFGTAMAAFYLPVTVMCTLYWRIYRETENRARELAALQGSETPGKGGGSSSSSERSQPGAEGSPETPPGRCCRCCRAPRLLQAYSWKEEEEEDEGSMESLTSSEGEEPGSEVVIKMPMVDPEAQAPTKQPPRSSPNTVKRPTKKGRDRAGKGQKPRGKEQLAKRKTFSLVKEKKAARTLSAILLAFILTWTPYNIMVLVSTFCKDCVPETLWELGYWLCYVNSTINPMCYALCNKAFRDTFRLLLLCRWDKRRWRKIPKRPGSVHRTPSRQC

In the case of `c1ccc2cnccc2c1`, the Potency entry in [1], in experiment [2], in experiment [3], in experiment [4], in [5] and in experiment [6] was “inactive” throughout. The Potency entry in experiment [7], in [8], in [9], in experiment [10], in experiment [11] and in [12] was “inactive” each time. Further, the Potency entry in experiment [13], in experiment [14] and in experiment [15] was “inactive” throughout.
For `O=C(O)c1cc(C(=O)O)cc([N+](=O)[O-])c1`, the Potency result in experiment [1], in experiment [2], in experiment [3], in experiment [4], in [5] and in experiment [6] was “inactive” each time. Further, the Potency entry in experiment [7], in [10], in [11], in experiment [12], in experiment [13] and in experiment [16] was “inactive” in each case. The Potency entry in experiment [14], in experiment [15], in [17] and in experiment [18] was “inactive” each time.
Regarding `Cc1ccccc1OCC(O)CO` (stereo unspecified), the Potency entry in experiment [1], in [2], in experiment [3], in experiment [4], in experiment [5] and in [6] was “inactive” in each case. Further, the Potency entry in experiment [7], in [19], in [9], in experiment [10], in experiment [11] and in [13] was “inactive” throughout. Besides, the Potency entry in [16], in [14], in [15], in [17], in [18] and in experiment [20] was “inactive” in each case.
As to `CNC(=O)NC`, the Potency entry in experiment [1], in experiment [2], in [3], in [5], in experiment [6] and in experiment [7] was “inactive” throughout. Moreover, the Potency result in [8], in [19], in [9], in experiment [10], in experiment [11] and in [12] was “inactive” throughout. Moreover, the Potency entry in experiment [13], in [14], in experiment [15], in experiment [18] and in [20] was “inactive” in each case.
Take `C=CC(C)(O)CC/C=C(\C)CC` (stereo unspecified): the Potency entry in experiment [1], in experiment [2], in experiment [3], in [4], in experiment [5] and in experiment [6] was “inactive” throughout. Moreover, the Potency entry in experiment [8], in experiment [19], in experiment [9], in [10], in [11] and in experiment [12] was “inactive” in each case. The Potency result in experiment [13], in experiment [16], in experiment [14], in experiment [15], in experiment [17] and in [18] was “inactive” in each case. Moreover, the Potency result in experiment [20] is “inactive”.
For the molecule `CN(C)c1ccc(C(=C2C=CC(=[N+](C)C)C=C2)c2ccc(N(C)C)cc2)cc1`, the Potency was 7.66 µM (active) and 13.7 µM (active) in [1]; 6.08 µM (active) in experiment [2]; 32.2 µM (active) and 40.8 µM (active) in experiment [7]; 22.8 µM (active) and 36.3 µM (active) in [8]; 18.1 µM (active) and 40.8 µM (active) and 17.8 µM (active) in [19]. In addition, the Potency entry in experiment [4], in experiment [5], in experiment [6] and in [9] was “inactive” each time.
Turning to `Cc1ccc(S(=O)(=O)NC(=O)NC2CCCCCCC2)cc1`, the Potency result in experiment [1], in [2], in experiment [4], in experiment [5], in experiment [6] and in experiment [7] was “inactive” in each case. The Potency entry in experiment [8], in experiment [19], in experiment [9], in [10], in experiment [11] and in experiment [12] was “inactive” throughout. For the same molecule, the Potency entry in experiment [13], in experiment [16], in experiment [14], in experiment [15], in [17] and in [18] was “inactive” each time.
Regarding `O=C(O)c1cc(=O)[nH]c(=O)[nH]1`, the Potency entry in experiment [1], in experiment [2], in [4], in experiment [5], in experiment [6] and in [7] was “inactive” each time. Also, the Potency entry in [8], in experiment [19], in [9], in experiment [10], in [11] and in experiment [12] was “inactive” in each case. Moreover, the Potency result in experiment [13], in experiment [16], in [14], in experiment [15], in [17] and in experiment [18] was “inactive” throughout. Further, in experiment [20], the Potency result is “inactive”.
